Compound activity as filed in PubChem.
A selection: hits, their analogues and other compounds. The true share with any hit is near 5.3%.
LASV entry inh = blocks Lassa virus binding to or entry into cells; Lassa virus pseudotype entry inhibition, cell reporter; Potency, µM (doses to about 37.9 µM), inactives show top-dose activity change, negative = inhibition, usual class: inhibitors; hit rate 1.2% among 300,000; calls by dose curve; tested in HEK293 cells; further: nearly all actives have a fitted effect of over 50% in size
Vaccinia Venus = inhibitors of vaccinia virus (Venus reporter). Vaccinia virus Venus reporter expression, fluorescence. Potency, µM (top dose mostly 36.5 µM), inactives show at the highest dose activity change, negative = inhibition, hits mostly inhibitors. hit rate 0.46% among 330,000. AID 720580; calls by dose curve; tested in A549 cells; further: nearly all actives have a fitted effect of over 30% in size
MARV entry inh = Marburg virus entry inhibition; Marburg virus pseudotyped entry inhibition, cell reporter; Potency, µM (top dose mostly 37.8 µM), inactives show top-dose activity change, negative = inhibition, most hits filed as inhibitors; hit rate 1.8% among 300,000; AID 540276; calls by dose curve; tested in HEK293 cells
HCV inh = inhibitors of hepatitis C virus infection; Huh7.5.1 HCVcc-Cre infection, luciferase reporter, 44 h; Potency, µM (titrated, usually from 41.8 µM), for the others: top-dose activity change, negative = inhibition, actives largely listed as inhibitors; hit rate 3.4% among 340,000; active means well fitted inhibition curve with a large enough effect; inconclusive means small, poorly fitted or top-dose-only effect, or another doubt; inactive means no such curve, though single readings can be large or run the other way
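Cells seeded at 1,000/well and cultured 4 h, then compounds added followed by HCVcc-Cre virus (~0.5 moi). After 44 h further culture, luciferase substrate was added, plates held 15 min at room temperature, and luminescence read for 15 sec.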
VACV mCherry inh = inhibitors of vaccinia virus infection (mCherry reporter signal) | Vaccinia virus mCherry reporter infection, fluorescence | Potency, µM (highest dose often 36.5 µM), for inactives: at the highest dose activity change, negative = inhibition, hits mostly inhibitors | hit rate 0.63% among 310,000; calls by dose curve; tested in A549 cells; further: nearly all actives have a fitted effect of over 35% in size
FMDV antiviral = foot and mouth disease virus antiviral activity; FMDV antiviral cell-based qHTS; Potency, µM (highest dose often 57.9 µM), for inactives: top-dose activity change, negative = inhibition, actives largely listed as inhibitors; hit rate 1.2% among 410,000; calls by dose curve; tested in HEK293T cells; further: read-out not given here; nearly all actives have a fitted effect of over 45% in size
Active calls of the source: *; [ ] = another dose, or the depositor's remark. On the % scale 0 is the no-effect control and ±100 the full control effect; potency means the concentration at half of the fitted maximal effect.

For CS(=O)(=O)c1ccc(NC(=O)c2cccc(S(=O)(=O)N3CCN(Cc4ccccc4)CC3)c2)cc1 the results were LASV entry inh inconclusive, Vaccinia Venus -26%, MARV entry inh inconclusive, HCV inh 10µM*, VACV mCherry inh inconclusive and FMDV antiviral inconclusive.
For Cc1ccc(-c2nc3ccccn3c2Nc2ccccc2C)o1 the results were Vaccinia Venus -18% and VACV mCherry inh inactive.
Screening Cc1csc(NC(=O)c2cnc3ccccc3n2)n1 returned LASV entry inh inconclusive, Vaccinia Venus 8%, MARV entry inh 5.6µM*, HCV inh 8%, VACV mCherry inh 3% and FMDV antiviral inconclusive.
Screening Nc1nsc2ccccc12 returned LASV entry inh inconclusive, Vaccinia Venus inconclusive, MARV entry inh inconclusive, HCV inh 11µM* and VACV mCherry inh inconclusive.
Cc1cccc(NC(=S)N2CCC(N(C)CC3CCCO3)CC2)c1 (centres undefined) was read as LASV entry inh 5%, Vaccinia Venus -12%, MARV entry inh 4%[46.1 µM], HCV inh -5%, VACV mCherry inh inactive and FMDV antiviral -11%.
CCOC(=O)c1c2c3c(cccc3n(C)c1=O)C(=O)c1ccccc1-2 was read as LASV entry inh -19%[46.1 µM], Vaccinia Venus 11%, MARV entry inh inconclusive, HCV inh inconclusive, VACV mCherry inh -12% and FMDV antiviral -12%.
For Cc1ccc(C(=O)C(c2ccccc2)N2Cc3ccccc3C2=N)cc1 (centres undefined) the results were LASV entry inh inconclusive, Vaccinia Venus inconclusive, MARV entry inh inconclusive, HCV inh inconclusive, VACV mCherry inh -25% and FMDV antiviral 32µM*.
`Oc1cccc(/C=N/Nc2cc(N3CCOCC3)nc(N3CCOCC3)n2)c1` gave LASV entry inh inconclusive, Vaccinia Venus inconclusive, MARV entry inh 2.6µM*, HCV inh inconclusive, VACV mCherry inh inconclusive and FMDV antiviral -13%.
`O=C(NCCS(=O)(=O)NC1CCCC1)c1ccccc1` gave LASV entry inh 4%, Vaccinia Venus -2%, MARV entry inh 12%[46.1 µM], HCV inh 10%, VACV mCherry inh -11% and FMDV antiviral -10%.
`O=C(C[C@H]1C(=O)N(c2ccccc2)C[C@@H]1Cc1ccccc1)Nc1ccc(Br)cc1` gave Vaccinia Venus -26%, VACV mCherry inh inactive and FMDV antiviral 0%.
Screening COc1ccc(C(=O)c2coc(-c3ccccc3C(=O)O)c2C(=O)O)cc1 returned LASV entry inh -1%, Vaccinia Venus -2%, MARV entry inh 17%, HCV inh 4%, VACV mCherry inh inactive and FMDV antiviral 0%.
For CC(=O)Nc1ccc(/C=N/Nc2nc3ccccc3[nH]2)cc1 the results were MARV entry inh 1%, HCV inh inconclusive and FMDV antiviral 52%.
Screening c1nc(NC2CCNCC2)c2cc(-c3ccoc3)ccc2n1 returned FMDV antiviral -11%.
COC(=O)c1[nH]c2ccc(C)cc2c1NC(=O)CCN1CCN(Cc2ccc3c(c2)OCO3)CC1 was read as LASV entry inh -22%, Vaccinia Venus -21%, MARV entry inh -15%, HCV inh 20µM*, VACV mCherry inh -2% and FMDV antiviral inconclusive.
`CCOCc1c(C(=O)N2CCN(CC(=O)Nc3ccc(F)cc3)CC2)oc2ccccc12` gave LASV entry inh 0%, Vaccinia Venus -14%, MARV entry inh 6%, HCV inh -10%, VACV mCherry inh -17% and FMDV antiviral -4%.
For C=CCNc1nc(NC2CCN(C)CC2)c2cc(OC)c(OC)cc2n1 the results were Vaccinia Venus inconclusive and VACV mCherry inh -23%.
CCCOc1ccc(C(F)(F)F)cc1NS(=O)(=O)c1ccc(Cl)nc1 was read as LASV entry inh 5%, Vaccinia Venus inconclusive, MARV entry inh -18%[46.1 µM], HCV inh -3%, VACV mCherry inh 11µM* and FMDV antiviral 8%.
Screening Cc1cc(/C=C2\SC(=S)N(C)C2=O)c(C)n1-c1ccccc1O returned LASV entry inh inconclusive, Vaccinia Venus 3%, MARV entry inh inconclusive, HCV inh 7.1µM*, VACV mCherry inh inconclusive and FMDV antiviral inconclusive.
Screening O=C(NCCOc1nc(N2CCOCC2)nc(N2CCOCC2)n1)Nc1ccccc1 returned LASV entry inh inconclusive, Vaccinia Venus -18%, MARV entry inh 16%, HCV inh inconclusive, VACV mCherry inh -12% and FMDV antiviral 0%.
CSc1ccccc1-n1nnnc1SCC(=O)Nc1ccccc1C was read as LASV entry inh -12%, MARV entry inh -6%, HCV inh 11µM* and FMDV antiviral 3%.
Screening Nc1ccc(/C=C/c2cc(Cl)nc3ccccc23)cc1 returned Vaccinia Venus -14% and VACV mCherry inh -5%.
For CC(C)(C)C(=O)Nc1ccc(C(=O)COC(=O)C2=COCCO2)cc1 the results were LASV entry inh 16%, Vaccinia Venus -9%, MARV entry inh -5%, HCV inh 1%, VACV mCherry inh -13% and FMDV antiviral -10%.
Screening Cc1ccc2c(c1)c1ncnc(N3CCOCC3)c1n2C returned LASV entry inh inconclusive, Vaccinia Venus -19%, MARV entry inh inconclusive, HCV inh inconclusive, VACV mCherry inh inconclusive and FMDV antiviral -18%.
`CCN(CC)c1ccc2nc3ccccc3[n+](CC)c2c1` gave LASV entry inh inconclusive, Vaccinia Venus inconclusive, MARV entry inh inconclusive, HCV inh 6.3µM*, VACV mCherry inh 50% and FMDV antiviral 7.9µM*.
For Cc1ccc(CC(=O)NO)cc1 the results were Vaccinia Venus -12% and VACV mCherry inh -9%.
O=C(N/N=C/c1ccc(-c2cccc([N+](=O)[O-])c2)o1)c1ccc([N+](=O)[O-])cc1 was read as LASV entry inh 1%, Vaccinia Venus -20%, MARV entry inh inconclusive, HCV inh 10µM*, VACV mCherry inh -18% and FMDV antiviral inconclusive.
For COC(=O)Nc1nc2ccc(Oc3ccc(NC(=O)Nc4ccccc4)cc3)cc2[nH]1 the results were LASV entry inh 3.1µM*.
`CC(C)=CCNc1ncnc2c1c(C#N)cn2C1OC(CO)C(O)C1O` (centres undefined) gave LASV entry inh -3%, Vaccinia Venus -26%, MARV entry inh -5%, HCV inh inconclusive, VACV mCherry inh -17% and FMDV antiviral -19%.
Cc1cc(=O)n(C(C)C(=O)NCc2ccccc2Cl)c2c1c(C)nn2-c1ccccc1 (centres undefined) was read as LASV entry inh 12%[46.1 µM], Vaccinia Venus -12%, VACV mCherry inh -14% and FMDV antiviral 9%.
`CN(C)c1ccc(C(CNS(=O)(=O)c2ccc(Br)cc2)N2CCCC2)cc1` (centres undefined) gave LASV entry inh -18%[46.1 µM], Vaccinia Venus -14%, VACV mCherry inh -21% and FMDV antiviral -15%.
